This is part of a sample that, as a whole, favours compounds with a hit. Of some 83,000 tested, about 20% had one in any assay.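 Cell lines were cultured in 96-well plates, exposed to a single compound concentration, and assessed for percent growth 48 hours later.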 Activity calls are given as the source filed them. The calls were made as follows: active = growth percent below 10; inactive = the rest.

This test concerns HL-60(TB) leukemia. Nature of the test: NCI-60 one-dose screen, 48 h (100 = growth as untreated, 0 = no growth, -100 = all killed). The conditions noted are these: 10 µM unless noted.
As to `Clc1ccc(/C=C2\CCCC3=C2N=C2SC=NN2C3c2ccc(Cl)cc2)cc1` (stereo not given), the growth is 91.1% (inactive).
Turning to `CN1CCN(Cc2ccc(NC(=O)c3cncc(C#Cc4c(N)ncc5ccc(C#N)cc45)c3)cc2C(F)(F)F)CC1`, the growth is 9.71% (active).
With `CC(=O)OC1Oc2ccccc2-c2oc(=O)c(-c3cc4ccc(N(C)C)cc4oc3=O)cc21` (stereo not given), the growth was -9.4% (active).
For `CC(=O)c1ccc2oc(=O)n(Cc3ccc(C#N)cc3)c(=O)c2c1` the value was 109% (inactive).
Turning to `CCOC(=O)c1cnc2c(C)cccc2c1Nc1ccc(C(C)=O)cc1`, the growth was -43.5% (active).

The values above are taken from PubChem BioAssay (NCI).
